Experimental findings from paper PMC11995724, “Antibiotic target discovery by integrated phenotypic and activity-based profiling of electrophilic fragments” (Cell chemical biology, 2025) are described below.

The whole screen tested about 3,200 compounds, of which about 110 (3.4%) showed an effect of 50% or more. This is one part of a sample in which strong results are shown more often than they occur.

In this assay the test system is T1, V. cholerae SAD30.
T1 construct: SAD30
More on the design: species or system S. aureus MSSA476 (TSB) or V. cholerae SAD30 (LB); 384-well bacterial growth screen at 25 uM, OD600 relative to DMSO control. To be noted: relative growth, OD600, LB; 25 µM; inhibitor.
In the case of `Cc1cc(C(=O)CCl)c(C)n1Cc1ccc(F)cc1` [10-N17, 2-chloro-1-{1-[(4-fluorophenyl)methyl]-2,5-dimethyl-1H-pyrrol-3-yl}ethan-1-one], the “% of control remaining” value came out at 95.5387%. In the case of `CCc1ccc(NC(=O)C(C)Cl)cc1` (stereo not drawn) [4-L15, 2-chloro-N-(4-ethylphenyl)propanamide], the “% of control remaining” value worked out at 96.9592%. Take `O=C1C=CC(=O)N1c1cnccn1` [10-P07, 1-(pyrazin-2-yl)-2,5-dihydro-1H-pyrrole-2,5-dione]: the “% of control remaining” value is on record as 97.4089%. As for `COc1cccc([C@H]2C[C@H](N(C)C(=O)C(C)Cl)C2)c1` (stereo partly shown) [6-B17, 2-chloro-N-methyl-N-[(1r,3r)-3-(3-methoxyphenyl)cyclobutyl]propanamide], the figure is 89.6388%. Take `C=CC(=O)N(Cc1cn2ccccc2n1)C1CC1` [3-J21, N-cyclopropyl-N-({imidazo[1,2-a]pyridin-2-yl}methyl)prop-2-enamide]: the “% of control remaining” value was determined as 90.3253%.

For the compound `NC(=O)CCc1ccc(C(=O)CCl)cc1` [10-I03, 3-[4-(2-chloroacetyl)phenyl]propanamide], the “% of control remaining” value is 70.7578%. Take `C=CC(=O)N1CCC(C(=O)NC[C@H]2C[C@@H](O)C2)(c2ccccc2)CC1` [3-O04, 4-phenyl-1-(prop-2-enoyl)-N-{[(1s,3s)-3-hydroxycyclobutyl]methyl}piperidine-4-carboxamide]: the “% of control remaining” value was 105.852%. Take `O=C(CCl)N1CC(S(=O)(=O)Nc2ccccc2)C1` [5-G10, 1-(2-chloroacetyl)-N-phenylazetidine-3-sulfonamide]: the “% of control remaining” value was found to be 71.283%. On to `Cc1ccc(C=C(C#N)C(=O)NCc2ccco2)o1` [8-P19, 2-cyano-N-[(furan-2-yl)methyl]-3-(5-methylfuran-2-yl)prop-2-enamide], for which the “% of control remaining” value worked out at 80.6934%. Consider `O=C(CCl)Cc1ccc(F)cc1` [10-G15, 1-chloro-3-(4-fluorophenyl)propan-2-one], for which the “% of control remaining” value came to 95.6945%.

With `O=C(CCl)Nc1ccccc1Sc1ccc(Cl)cc1` [4-O13, 2-chloro-N-{2-[(4-chlorophenyl)sulfanyl]phenyl}acetamide], the “% of control remaining” value was found to be 72.9782%. `Cc1ccc(C(=O)CCl)o1` [10-A09, 2-chloro-1-(5-methylfuran-2-yl)ethan-1-one]: the “% of control remaining” value is on record as 117.514%.

Turning to `COc1cccc(N2C(=O)C=CC2=O)c1` [10-K03, 1-(3-methoxyphenyl)-2,5-dihydro-1H-pyrrole-2,5-dione], the “% of control remaining” value is listed as 23.8457%.
